{"source": "PubChem BioAssay AID463195", "about": "(Sanford-Burnham Center for Chemical Genomics, 2010)", "note": "Hit rate of the full screen: of about 330,000 compounds, about 4,600 (1.4%) were called active.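 Rule for the calls: active = inhibition of 40% or more at the single tested concentration; inactive = the rest.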 The sample as a whole holds a higher share of actives than the screen did."}
{"test": "wild-type TIM10 yeast growth inhibition – luminescence, uHTS, counter-screen for tim10-1 yeast inhibitor project, primary screen (AID 463195);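 note: wild-type TIM10 isogenic control strain grown at permissive 25 °C; 0% = DMSO yeast wells and 100% = minimal medium wells without yeast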", "conditions": "S. cerevisiae TIM10 strain growth, BacTiter-Glo luminescence, 24 h; at 10 µM; stronger effect = higher value"}
{"smiles": "Cc1ccc(N2C(=O)c3ccccc3C2(O)c2ncc[nH]2)cc1", "note": "(configuration not stated)", "inhibition": "1.61% (inactive)"}
{"smiles": "c1ccc(-c2nnc3n2NC(c2ccc4c(c2)OCO4)S3)cc1", "note": "(configuration not stated)", "inhibition": "57.8% (active)"}
{"smiles": "COc1cccc(-n2cc3c(c2-c2ccccc2)c(=O)n(C)c(=O)n3C)c1", "inhibition": "-0.343% (inactive)"}
{"smiles": "Cc1ccc(Nc2nc(Cl)c(C=O)s2)cc1", "inhibition": "41.1% (active)"}
{"smiles": "OCC1(Cc2ccccc2C(F)(F)F)CCN(Cc2cccc3cnccc23)CC1", "inhibition": "-41.2% (inactive)"}
{"smiles": "Cc1ccc(C(=O)Nc2ccc(C)c(S(=O)(=O)N(C)C)c2)s1", "inhibition": "10.9% (inactive)"}
{"smiles": "Cc1cccc(C)c1NC(=O)CSc1nnc(-c2ccccc2)n1Cc1ccc2c(c1)OCO2", "inhibition": "-0.243% (inactive)"}
{"smiles": "CCCc1nc2c(c(=O)c3ccccc3n2C)c(=O)n1C1CCCCCC1", "inhibition": "49.4% (active)"}
{"smiles": "COc1ccc(-c2n[nH]c(C)c2-c2ccccc2OC)c(O)c1", "inhibition": "25.2% (inactive)"}
{"smiles": "COc1ccc2nc(N3CCN(C(=O)c4ccc([N+](=O)[O-])o4)CC3)sc2c1", "inhibition": "43.2% (active)"}
{"smiles": "COc1ccc(NC(=O)ON=C2c3ccccc3-c3ccccc32)cc1", "inhibition": "8.51% (inactive)"}
{"smiles": "O=C1c2ccccc2C(=O)N1CC1c2ccccc2CCN1S(=O)(=O)c1ccccc1", "note": "(configuration not stated)", "inhibition": "40.3% (active)"}
{"smiles": "COc1ccc(S(=O)(=O)N2CCN(C(=O)NC3CCCCC3)CC2)cc1", "inhibition": "-5.18% (inactive)"}
{"smiles": "O=C(CN1CCN(S(=O)(=O)c2ccc(F)cc2)CC1)NC1CC1", "inhibition": "0.605% (inactive)"}
{"smiles": "Cc1[nH]n(C)c(=O)c1N=Nc1ccc(S(C)(=O)=O)cc1", "inhibition": "6.98% (inactive)"}
{"smiles": "O=C1N[C@H](Cc2c[nH]c3ccccc23)COC(=O)[C@H](Cc2ccc(F)cc2)C/C=C\\C[C@H]1CC(=O)N(CCO)Cc1ccccc1", "inhibition": "-8.49% (inactive)"}
{"smiles": "O=C(O)CCc1nc2cc(Cl)ccc2n(Cc2ccccc2)c1=O", "inhibition": "21.5% (inactive)"}
{"smiles": "Fc1ccccc1/C=C1\\CCCC2=C1Nc1ncnn1C2c1ccccc1F", "note": "(configuration not stated)", "inhibition": "48.1% (active)"}
{"smiles": "N#C/C(=C(\\O)C(F)(F)F)c1nnc2n1CCCCC2", "inhibition": "-10.3% (inactive)"}
{"smiles": "COC(=O)CN(c1cccc(C(C)=O)c1)S(C)(=O)=O", "inhibition": "12.6% (inactive)"}
{"smiles": "O=C(O)CCCC(=O)N1N=C(c2ccco2)CC1c1ccco1", "note": "(configuration not stated)", "inhibition": "-11.4% (inactive)"}
{"smiles": "Cc1cc(CNC(=O)c2cccc([N+](=O)[O-])c2)c2ccccc2n1", "inhibition": "8.64% (inactive)"}
{"smiles": "COc1ccc(-c2cn3ccc(C)cc3n2)cc1", "inhibition": "30.2% (inactive)"}
{"smiles": "COc1ccc(C(C)(C)C)cc1NC(=O)CCN1C(=O)C2CCCCC2C1=O", "note": "(configuration not stated)", "inhibition": "24.4% (inactive)"}
{"smiles": "O=C(NCc1ccco1)c1ccc(Cn2c(=O)c3sccc3n(Cc3ccc(F)cc3)c2=O)cc1", "inhibition": "2.56% (inactive)"}
{"smiles": "O=C(Nc1ccc2oc(-c3ccccc3F)nc2c1)c1ccco1", "inhibition": "67.2% (active)"}
{"smiles": "CC(C)(C)C(=O)/C(C#N)=C/c1ccc(O)cc1", "inhibition": "-0.948% (inactive)"}
{"smiles": "CCOc1cc(-c2cc(-c3ccc(NC(C)=O)cc3)nc(N)c2C#N)ccc1O", "inhibition": "-6.1% (inactive)"}
{"smiles": "O=C(Nc1ccc2c(c1)OCCO2)C1CCCN(c2ncccn2)C1", "note": "(configuration not stated)", "inhibition": "-4.49% (inactive)"}
{"smiles": "Cc1ccc(N2C(=O)CC(Sc3ncn[nH]3)C2=O)cc1", "note": "(configuration not stated)", "inhibition": "26.4% (inactive)"}
{"smiles": "COc1ccccc1N1CCN(C(=O)C2Cc3ccccc3CN2C(=O)c2ccco2)CC1", "note": "(configuration not stated)", "inhibition": "22% (inactive)"}
{"smiles": "COc1ccc(C(=O)Nc2sc(C)c(C)c2CN2CCOCC2)cc1", "inhibition": "29% (inactive)"}
{"smiles": "Cc1ccc2c(N)c(C(=O)c3ccccc3)sc2n1", "inhibition": "36.2% (inactive)"}
{"smiles": "Cc1nnc(SC(C(=O)Nc2cc(Cl)cc(Cl)c2)c2ccccc2)[nH]c1=O", "note": "(configuration not stated)", "inhibition": "14.3% (inactive)"}
{"smiles": "O=C(N/N=C/c1c[nH]c2ccccc12)c1cc2ccccc2o1", "inhibition": "49.3% (active)"}
{"smiles": "O=C(CCc1nc(-c2ccccc2)no1)Nc1cccc(C(=O)NC2CC2)c1", "inhibition": "-6.75% (inactive)"}
{"smiles": "O=C(NCc1ccccc1Cl)C1CCCO1", "note": "(configuration not stated)", "inhibition": "12.6% (inactive)"}
{"smiles": "O=C(NCCc1ccco1)c1nn(Cc2ccccc2)c(=O)c2ccccc12", "inhibition": "2.63% (inactive)"}
{"smiles": "CN(C)CCN(C(=O)C1CCCCC1)c1nc2cc3c(cc2s1)OCO3", "inhibition": "11.6% (inactive)"}
{"smiles": "C#CCOCCOCCOCCNc1nc(N2CCN(C(=O)[C@H](CCC(=O)O)n3cc(C(N)CO)nn3)CC2)nc(N2CCN(C(=O)[C@H](CCCCN)n3cc(C(N)CC(C)C)nn3)CC2)n1", "note": "(some centres not stated)", "inhibition": "-1.57% (inactive)"}
{"smiles": "COCCNC(=S)N(CCc1c(C)[nH]c2ccc(C)cc12)Cc1cccnc1", "inhibition": "-1.03% (inactive)"}
{"smiles": "COc1ccc(/C=N/Nc2ccccc2C(=O)O)cc1", "inhibition": "13.9% (inactive)"}
{"smiles": "CCCc1[nH]nc2c1C(c1ccc(OC(=O)c3ccco3)cc1)C(C#N)=C(N)O2", "note": "(configuration not stated)", "inhibition": "3.44% (inactive)"}
{"smiles": "Cc1cccc(NC(=O)Nc2cccc(Oc3c(F)c(F)c(F)c(F)c3F)c2)c1", "inhibition": "8.17% (inactive)"}
{"smiles": "C[C@H](NC(=O)c1[nH]cnc1C(=O)Nc1nccs1)c1ccccc1", "inhibition": "6.5% (inactive)"}
{"smiles": "Cc1cccc(N(C(=O)c2ccc(CN3CCOCC3)o2)C(C(=O)NC2CCCCC2)c2ccc(F)cc2)c1", "note": "(configuration not stated)", "inhibition": "-2.65% (inactive)"}
{"smiles": "CCCOc1ccc(NC(=O)C2OC3OC(C)(C)OC3C3OC(C)(C)OC23)cc1", "note": "(configuration not stated)", "inhibition": "-2.42% (inactive)"}
{"smiles": "FC(F)(F)c1cccc(NC(=S)Nc2cccc(Cl)c2)c1", "inhibition": "50.8% (active)"}
{"smiles": "O=C(Nc1ccc(N2CCN(C(=O)c3ccccc3)CC2)c(Cl)c1)c1ncn[nH]1", "inhibition": "-12.4% (inactive)"}
{"smiles": "COc1ccc(O)c(C(=O)c2cnc3c(c2)c(-c2ccc(F)cc2)c(C#N)c(=O)n3C)c1", "inhibition": "40.2% (active)"}
{"smiles": "CCn1nc(C)c(CNC(=O)C2CCC(=O)N(Cc3cccc(F)c3)C2)c1C", "note": "(configuration not stated)", "inhibition": "-0.612% (inactive)"}
{"smiles": "O=C(Oc1ccc([N+](=O)[O-])cc1)c1ccc2ccccc2n1", "inhibition": "40.4% (active)"}
{"smiles": "Cc1ccc(-c2cn3cc(C)ccc3n2)cc1", "inhibition": "65% (active)"}
{"smiles": "CCCCNC(=S)N/N=C1\\CCCCc2ccccc21", "inhibition": "48.2% (active)"}
{"smiles": "CSc1ccccc1-c1nnc(-c2ccc(Cl)cc2)o1", "inhibition": "8.43% (inactive)"}
{"smiles": "O=C(Nc1ccncc1)c1ccc(Cl)c([N+](=O)[O-])c1", "inhibition": "-47.9% (inactive)"}
{"smiles": "C=CCNC(=S)NNC(=O)COc1c(Cl)cc(Cl)cc1Cl", "inhibition": "57.7% (active)"}
{"smiles": "O=c1ccc2cc(S(=O)(=O)Nc3ccccc3F)ccc2o1", "inhibition": "4.92% (inactive)"}
{"smiles": "NC(=O)C[n+]1cccc(C(N)=O)c1", "inhibition": "13.2% (inactive)"}
{"smiles": "CSc1ccccc1NC(=O)COC(=O)CCCOc1ccc(C)cc1", "inhibition": "-8.29% (inactive)"}
{"smiles": "O=C(Cn1nnc2ccccc2c1=O)NCc1ccc(Cl)cc1", "inhibition": "-13.1% (inactive)"}
{"smiles": "C=CCN(c1ccc(Cl)cc1)S(=O)(=O)c1cccc(C(=O)OCC(=O)N(C)C)c1", "inhibition": "-12.8% (inactive)"}
